# The list is not random: actives were taken first. Their share in the collection is about 3.1%.
# Rin1 Abl inh = blocks binding of human Rin1 to Abl. P00519+Q13671. TR-FRET Rin1/Abl binding, biochemical. inhibition, % at 7.35 µM. 360,000 compounds, 0.4% hits; in the data active means inhibition above about 5%, passing the limit was not always enough
# eLon inh = inhibits E. coli Lon protease | purified E. coli Lon protease, fluorescence polarization | 360,000 compounds, 0.42% hits | AID 602123 | inhibition, % at 7.94 µM; in the data active means inhibition above about 13%, passing the limit was not always enough;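 further: 0% = enzyme with probe and DMSO and 100% = no enzyme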
# PAFAH2 inh = PAFAH2 (human) inhibition; Q99487; inhibition, % at 3.39 µM; recombinant PAFAH2, FP-rhodamine activity probe, fluorescence polarization; 340,000 compounds, 0.99% hits;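 active means inhibition above the mean over all tested compounds plus 3 SD, cut at about 30% in these data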;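 further: inhibitors block probe labeling of enzyme so polarization drops; 0% = enzyme with DMSO and 100% = wells lacking PAFAH2 protein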
# pPAFAH inh = inhibitors of human plasma PAF acetylhydrolase (pPAFAH). Q13093. recombinant pPAFAH, FP-rhodamine probe fluorescence polarization. inhibition, % at 3.39 µM. 330,000 compounds, 1.5% hits. AID 463082;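 active means inhibition above the mean inhibition across the screen plus 3 SD, cut at about 25% in these data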;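 further: inhibitors block binding of the rhodamine activity-based probe so polarization drops; 0% = enzyme with DMSO and 100% = wells lacking pPAFAH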
# PAFAH1B3 FP inh = inhibitors of human PAFAH1B3 | AID 492972 | inhibition, % at 3.39 µM | 340,000 compounds, 0.28% hits | recombinant PAFAH1B3, FP-rhodamine probe, fluorescence polarization;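 active means inhibition above the screen-wide average of all tested compounds plus 3 SD, cut at about 25% in these data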;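 further: 0% = enzyme with DMSO only and 100% = wells lacking PAFAH1B3 protein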
# Target sequence (Q15102 whole entry, looked up): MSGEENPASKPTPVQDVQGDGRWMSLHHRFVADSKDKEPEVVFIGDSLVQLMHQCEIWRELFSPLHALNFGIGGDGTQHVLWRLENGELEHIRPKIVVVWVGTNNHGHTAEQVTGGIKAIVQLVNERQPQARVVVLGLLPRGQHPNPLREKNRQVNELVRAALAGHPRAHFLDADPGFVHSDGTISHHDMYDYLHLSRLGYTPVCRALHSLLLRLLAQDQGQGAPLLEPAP
# PAFAH1B2 inh = blocks human PAF acetylhydrolase 1b catalytic subunit 2; recombinant PAFAH1B2, FP-rhodamine activity probe, fluorescence polarization; inhibition, % at 3.39 µM; 340,000 compounds, 1.2% hits;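 active means inhibition above the mean of all tested compounds plus 3 SD, cut at about 24% in these data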;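 further: 0% = enzyme with DMSO and 100% = wells lacking PAFAH1B2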
# Target sequence (P68402 whole entry, looked up): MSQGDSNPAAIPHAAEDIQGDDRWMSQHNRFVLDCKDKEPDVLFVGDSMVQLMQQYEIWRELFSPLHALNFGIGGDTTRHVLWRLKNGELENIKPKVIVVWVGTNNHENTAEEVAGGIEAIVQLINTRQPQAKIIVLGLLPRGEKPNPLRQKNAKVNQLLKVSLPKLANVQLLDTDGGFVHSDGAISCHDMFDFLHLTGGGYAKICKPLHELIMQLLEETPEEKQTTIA
# * hit, by the source's call; . = no result given.
SMILES,Rin1 Abl inh,eLon inh,PAFAH2 inh,pPAFAH inh,PAFAH1B3 FP inh,PAFAH1B2 inh
Cc1cc(=O)[nH]c(Nc2cccc(F)c2)n1,0.5,-1.3,-1.2,-2.0,9.8,-2.8
CN(C)S(=O)(=O)N1CCC(Oc2cccc(C(=O)N3CCCCCCC3)c2)CC1,-0.7,-7.4,-2.4,-3.8,3.5,1.6
O=C(O)CN1C(=O)/C(=C\c2cccc(OCc3ccc(Cl)cc3)c2)SC1=S,0.7,-6.8,5.2,-0.2,10.9,62.2*
N#CC(C#N)=Cc1cnc(N2CCN(c3ccccc3)CC2)s1,-0.2,-7.3,-0.8,2.5,-2.7,-1.4
Cc1ccc(S(=O)(=O)Oc2ccc(/C=C3/C(=N)N4C(=NC3=O)SN=C4S(C)(=O)=O)cc2)cc1,5.4,-10.4,-1.1,3.4,2.6,50.0*
O=C(CNC(=O)c1ccccc1)N/N=C/c1cc(Br)ccc1O,-2.7,7.2,4.4,9.4,9.8,27.3*
COC(=O)CNC(c1ccccc1)c1cc(Br)ccc1NC(=O)CNC(=O)OCc1ccccc1 (stereo unspecified),-1.1,-6.0,10.3,29.4*,5.5,9.2
NC(=O)COC(=O)CC12CC3CC(CC(Br)(C3)C1)C2,-0.7,6.6,2.5,5.6,9.5,26.5*
O=C(COC(=O)CCc1ccccc1)Nc1ncc(Cl)cc1Cl,0.5,-4.9,2.1,25.9*,8.5,4.1
COc1cccc(CN(C)C(=O)C2CCN(S(=O)(=O)c3cccs3)CC2)c1OC,3.6,-2.8,-0.3,-2.2,6.5,0.7
CC(CC(=O)Nc1ccc2c(c1)c(=O)n(C)n2Cc1ccc(F)cc1)C(F)(F)F (stereo unspecified),-2.1,-6.5,.,.,.,.
N/C(=N\OC(=O)Cc1ccccc1[N+](=O)[O-])c1cccc(Br)c1,-2.8,-6.5,1.9,12.2,5.6,4.6
N#Cc1cccc(S(=O)(=O)NNC(=O)C23CC4CC(CC(C4)C2)C3)c1,4.5,-2.7,2.6,5.3,9.4,25.6*
COc1cc(OC)cc(C(=O)NNC(=O)CCC2CCCC2)c1,1.5,-8.8,11.2,1.9,10.0,6.4
CCN1CCN(C(=O)CCc2nnc3ccc(N4CCC5(CC4)OCCO5)nn23)CC1,3.2,0.6,2.9,1.3,-1.1,1.2
CCC(=O)Nc1nc(C)c(-c2csc(Nc3ccccn3)n2)s1,-2.8,5.5,16.6,26.2*,8.7,0.3
S=C(NCCc1ccc(Cl)cc1)NC1CCCCC1,-1.3,2.7,2.0,-9.1,4.4,33.7*
Cc1ccc(C)c(N2CCN(C(=O)c3ccc4nc(-c5ccco5)c(-c5ccco5)nc4c3)CC2)c1,-0.6,-1.2,3.7,31.1*,7.1,-5.4
CC1CCN(S(=O)(=O)c2cccc(C(=O)NCc3cccs3)c2)CC1,0.9,-1.1,4.6,-2.3,0.5,27.4*
Cc1ccc(NC(=O)c2ncn(CC(=O)NCc3ccc4c(c3)OCO4)n2)cc1C,-1.1,-15.3,-5.6,7.1,0.6,3.9
O=C(O)c1ccc(-n2cccc2/C=C2/NC(=O)N(c3ccccc3)C2=O)cc1,-2.1,-8.0,26.0,28.7*,11.6,13.6
N/C(=N\OC(=O)Cc1ccccc1)c1cccc(Br)c1,-2.6,-4.4,5.2,0.2,7.4,29.5*
CC(=O)OC1CC(n2ccc(NC(=O)c3ccccc3)nc2=O)OC1CO (stereo unspecified),3.9,-6.8,4.3,4.2,13.4,-5.4
CCCCNC(=O)c1nc(C2CCN(S(=O)(=O)c3ccccc3C(F)(F)F)CC2)oc1-c1ccccc1,5.2,-1.4,.,.,.,.
O=C(O)/C=C1\NC(=O)c2ccccc21,-1.6,2.7,0.6,2.6,6.2,2.9
SMILES,Rin1 Abl inh,eLon inh,PAFAH2 inh,pPAFAH inh,PAFAH1B3 FP inh,PAFAH1B2 inh
O=C(CN1CCN(S(=O)(=O)c2ccc(Br)s2)CC1)NC1CCCCC1,0.1,8.8,13.2,.,7.7,30.2*
CCOc1ncccc1C(=O)N1CCN(S(=O)(=O)c2ccc3c(c2)OCCO3)CC1,5.5,-7.5,-3.9,-1.2,7.9,5.5
CCCOc1ccc(C(=O)Nc2cc(S(=O)(=O)N3CCOCC3)ccc2N2CCOCC2)cc1,-0.6,3.5,3.6,0.5,5.2,0.2
COc1ccc(C)cc1NC(=O)CNC(C)C(=O)Nc1ccc(C(C)=O)cc1 (stereo unspecified),-2.2,-0.3,4.2,-5.9,2.6,10.8
Cc1cccc(-c2noc(CN(C)C(=O)c3ccc4c(c3)OCO4)n2)c1,-0.3,0.2,0.9,1.5,0.3,0.4
CC(C)(C)NC(=O)COC(=O)/C=C/c1ccccc1[N+](=O)[O-],-0.7,2.0,28.5,32.1*,4.7,0.1
CC1(C)CC(=O)C(N=Nc2cc(C(F)(F)F)ccc2Cl)=C(O)C1,-0.1,0.7,0.5,6.6,-0.5,4.1
CCN1CCN(S(=O)(=O)c2ccc(Cl)c(C(=O)NC3CCCCC3)c2)CC1,2.9,12.8,-1.1,1.2,4.6,27.9*
COC(=O)c1cc(NCc2c(F)cccc2Cl)ccc1N1CCOCC1,0.6,-6.1,3.2,29.8*,5.7,-2.3
O=C(Nc1ccc(NS(=O)(=O)c2ccccc2)cc1)c1ccccc1,-2.2,5.7,9.6,34.4*,-4.6,9.6
CC(NC(=O)C12CC3CC(C)(CC(C)(C3)C1)C2)c1ccncc1 (stereo unspecified),1.0,3.7,11.5,7.5,9.0,24.6*
CC(C)c1ccc(/C=N/n2c(COc3ccccc3)n[nH]c2=S)cc1,2.2,3.0,34.6*,9.7,24.4,28.8*
NC(=O)NC(=O)COC(=O)c1cccc(NS(=O)(=O)/C=C/c2ccccc2)c1,1.2,8.1,4.2,6.1,8.8,6.9
O=C(Nc1ccc(Br)cc1)c1cccc(S(=O)(=O)Nc2cnc3ccccc3c2)c1,0.2,-6.5,2.6,27.1*,-1.0,-4.5
Cc1ccc(Cc2c(C(C)(C)C)nc3cc(C)c(Br)c(C)n23)cc1,-3.4,-6.0,.,.,.,.
NC(=O)c1ccsc1NC(=O)C1CCN(S(=O)(=O)c2cccs2)CC1,-0.5,2.0,0.7,-0.7,8.1,-0.4
CCC(Oc1ccccc1)C(=O)Nc1nnc(S(=O)(=O)Nc2ccccc2)s1 (stereo unspecified),0.7,3.5,0.6,32.6*,-0.2,8.1
CCOc1ccc([C@@H]2CC=C(C(=O)O)[C@H](c3ccc(F)cc3)N2S(=O)(=O)c2ccc(C)cc2)cc1,2.6,5.0,-2.0,3.7,6.8,19.0
Cc1snc(SCc2ccc(Cl)cc2)c1C#N,-2.0,-0.1,-2.1,7.7,2.5,27.8*

# Bioassay records from PubChem.
